Data taken from PubChem BioAssay (EPA / NIEHS).
Records with an inconclusive call do not appear. Calls of active or inactive are those of the source. Rule for the calls: active = hit-call score of the fitted dose curve at least 0.9, where 1 is the maximum; inconclusive = response in the unintended direction; inactive = score below 0.9.

Biological target: Androgen Receptor/SRC-1 Co-activator, AR (gene 367) (UniProt P10275)
Experiment: OT_AR_ARSRC1_0960: Odyssey Thera (OT) 16-hour HEK293T Protein-Complementation Assay for Androgen Receptor/SRC-1 Co-activator (AID 2283353);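 note: actives raise the signal above DMSO so potency reflects increased AR and SRC-1 complex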
Method in brief: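 Endpoint is gain-of-signal N/C fluorescence ratio in the 488 nm channel versus DMSO, from at least 400 cells per image, measured 16 h post-dosing. Cells: HEK293T stably carrying split-Venus AR/SRC-1 complementation constructs.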

Chain of Androgen Receptor/SRC-1 Co-activator, AR (gene 367) (P10275 whole entry, looked up): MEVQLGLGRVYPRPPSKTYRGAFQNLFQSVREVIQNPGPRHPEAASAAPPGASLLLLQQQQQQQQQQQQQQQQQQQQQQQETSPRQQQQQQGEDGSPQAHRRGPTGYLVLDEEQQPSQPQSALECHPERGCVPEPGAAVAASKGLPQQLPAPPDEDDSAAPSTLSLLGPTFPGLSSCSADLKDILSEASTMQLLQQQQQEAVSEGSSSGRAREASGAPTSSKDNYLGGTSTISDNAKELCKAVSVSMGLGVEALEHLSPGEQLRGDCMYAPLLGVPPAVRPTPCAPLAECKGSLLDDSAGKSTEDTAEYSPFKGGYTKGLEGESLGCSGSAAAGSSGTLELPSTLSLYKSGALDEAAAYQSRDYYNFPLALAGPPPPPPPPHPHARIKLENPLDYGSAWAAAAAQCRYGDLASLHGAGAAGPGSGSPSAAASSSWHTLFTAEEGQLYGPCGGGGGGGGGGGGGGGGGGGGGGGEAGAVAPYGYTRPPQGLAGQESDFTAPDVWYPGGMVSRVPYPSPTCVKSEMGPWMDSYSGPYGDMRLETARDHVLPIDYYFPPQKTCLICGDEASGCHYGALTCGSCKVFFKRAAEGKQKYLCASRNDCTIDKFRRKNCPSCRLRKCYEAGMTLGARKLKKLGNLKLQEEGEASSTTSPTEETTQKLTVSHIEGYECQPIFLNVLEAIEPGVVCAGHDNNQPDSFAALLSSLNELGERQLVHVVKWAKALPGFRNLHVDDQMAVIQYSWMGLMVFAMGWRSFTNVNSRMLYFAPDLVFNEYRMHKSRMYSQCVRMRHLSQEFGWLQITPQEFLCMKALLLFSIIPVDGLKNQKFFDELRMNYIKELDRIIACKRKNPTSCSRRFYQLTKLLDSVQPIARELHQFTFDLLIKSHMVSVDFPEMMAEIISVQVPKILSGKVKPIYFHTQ

SMILES | AC50 | outcome
C=C1C[C@H]2[C@@H]3C=C(C)C4=CC(=O)CC[C@]4(C)[C@H]3CC[C@]2(C)[C@@]1(OC(C)=O)C(C)=O | 6.25 µM (active) | –
CCCCCC[C@@H](O)C/C=C\CCCCCCCC(=O)OCC(O)CO (stereo not given in full) | – | inactive
CCc1cccc(C)c1N | – | inactive
CCCCC(CC)COC(=O)/C=C/c1ccc(OC)cc1 (stereo not given) | 50 µM (active) | –
CN(C)Cc1cc(CN(C)C)c(O)c(CN(C)C)c1 | – | inactive

Biological target: Androgen Receptor/SRC-1 Co-activator, AR (gene 367) (UniProt P10275)
Experiment: OT_AR_ARSRC1_0480: Odyssey Thera (OT) 8-hour HEK293T Protein-Complementation Assay for Androgen Receptor/SRC-1 Co-activator (AID 2283354);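 note: hits raise the complementation signal above DMSO so AC50 marks enhancers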
Method in brief: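 After 8 h dosing, stably expressing HEK293T cells with split-Venus AR/SRC-1 fusions were imaged (488, 635nm). The 488nm N/C ratio per image gave the endpoint, analysed in the positive direction against DMSO.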

SMILES | AC50 | outcome
C=C1C[C@H]2[C@@H]3C=C(C)C4=CC(=O)CC[C@]4(C)[C@H]3CC[C@]2(C)[C@@]1(OC(C)=O)C(C)=O | 5.8 µM (active) | –
CCc1cccc(C)c1N | – | inactive
CCCCC(CC)COC(=O)/C=C/c1ccc(OC)cc1 (stereo not given) | – | inactive
CN(C)Cc1cc(CN(C)C)c(O)c(CN(C)C)c1 | – | inactive

Biological target: Estrogen receptor (Homo sapiens) + Estrogen receptor beta (Homo sapiens) (UniProt P03372+Q92731)
Experiment: OT_ER_ERaERb_1440: Odyssey Thera (OT) 24-hour HEK293T Protein-Complementation Assay for Estrogen Receptor-alpha/-beta Homodimer (AID 2283356);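 note: heteromer of ER alpha and ER beta binding domains; hits raise reporter fluorescence and both agonists and antagonists give an increase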
Method in brief: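 Fragment complementation between ER alpha (310-547) and ER beta (263-489) ligand-binding domains in HEK293T cells; signal read 24 h post-dosing by laser scanning cytometer. Gain of fluorescence relative to DMSO fitted.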

Chain of Estrogen receptor (Homo sapiens) + Estrogen receptor beta (Homo sapiens) (P03372 whole entry, looked up, the tested form may be a part): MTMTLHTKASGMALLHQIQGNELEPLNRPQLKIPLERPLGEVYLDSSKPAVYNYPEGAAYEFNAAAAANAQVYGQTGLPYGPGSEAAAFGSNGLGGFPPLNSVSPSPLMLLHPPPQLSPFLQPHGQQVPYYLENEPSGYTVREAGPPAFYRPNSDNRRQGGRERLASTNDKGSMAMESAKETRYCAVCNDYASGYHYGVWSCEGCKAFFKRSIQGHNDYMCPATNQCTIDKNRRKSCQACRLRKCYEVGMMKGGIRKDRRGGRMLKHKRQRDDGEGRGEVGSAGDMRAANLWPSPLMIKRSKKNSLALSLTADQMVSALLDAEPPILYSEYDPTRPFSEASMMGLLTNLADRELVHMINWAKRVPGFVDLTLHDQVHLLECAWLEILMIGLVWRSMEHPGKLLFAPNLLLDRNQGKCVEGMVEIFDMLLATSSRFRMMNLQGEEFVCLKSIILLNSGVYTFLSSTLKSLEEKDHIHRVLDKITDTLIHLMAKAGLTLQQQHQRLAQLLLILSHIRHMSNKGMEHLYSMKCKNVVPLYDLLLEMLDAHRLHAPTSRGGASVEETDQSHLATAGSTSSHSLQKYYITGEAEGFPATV
Chain of Estrogen receptor (Homo sapiens) + Estrogen receptor beta (Homo sapiens) (Q92731 whole entry, looked up, the tested form may be a part): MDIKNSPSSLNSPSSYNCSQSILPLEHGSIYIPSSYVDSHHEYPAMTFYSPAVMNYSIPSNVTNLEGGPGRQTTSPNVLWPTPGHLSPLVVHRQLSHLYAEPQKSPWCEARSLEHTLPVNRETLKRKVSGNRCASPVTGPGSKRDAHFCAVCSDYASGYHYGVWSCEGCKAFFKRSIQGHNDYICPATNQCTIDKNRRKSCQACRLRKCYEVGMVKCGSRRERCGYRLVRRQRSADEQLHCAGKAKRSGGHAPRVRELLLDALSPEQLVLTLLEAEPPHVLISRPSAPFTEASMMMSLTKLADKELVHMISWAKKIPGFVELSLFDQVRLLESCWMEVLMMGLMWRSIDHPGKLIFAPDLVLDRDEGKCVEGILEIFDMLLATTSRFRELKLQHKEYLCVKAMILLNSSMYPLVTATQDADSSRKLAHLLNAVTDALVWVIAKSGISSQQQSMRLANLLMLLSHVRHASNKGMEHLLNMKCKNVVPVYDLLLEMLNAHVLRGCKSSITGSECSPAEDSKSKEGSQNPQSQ

SMILES | AC50 | outcome
C=C[C@@]1(C)CC(=O)[C@]2(O)[C@@]3(C)[C@@H](O)CCC(C)(C)[C@@H]3[C@H](O)[C@H](OC(C)=O)[C@@]2(C)O1 | 36.1 µM (active) | –
Nc1ccc(C(=O)O)cc1 | – | inactive
CC(C)c1ccc(O)c(C(C)C)c1 | – | inactive
CCCCCCCCCC[N+](C)(CCCCCCCCCC)CCC[Si](OC)(OC)OC | 11.8 µM (active) | –
O=C(Nc1ccccc1)c1cc(Cl)ccc1O | 31 µM (active) | –
CCCC=C(C=O)CC | – | inactive
Oc1ccccc1Cc1ccccc1O | 53.4 µM (active) | –
CCCCCCCCCCCCCCCCCCOS(=O)(=O)O | 23.7 µM (active) | –
C=C1C[C@H]2[C@@H]3C=C(C)C4=CC(=O)CC[C@]4(C)[C@H]3CC[C@]2(C)[C@@]1(OC(C)=O)C(C)=O | 16.9 µM (active) | –
NC(=O)Nc1ccccc1 | – | inactive
Cc1ccc([N+](=O)[O-])cc1N | – | inactive
O=C(O)C1CCC(C(=O)O)CC1 (stereo not given) | – | inactive
CN(C)c1ccc2nc3ccc(=[N+](C)C)cc-3sc2c1 | 12 µM (active) | –
CCCCCCCOC(=O)c1ccc(O)cc1 | 12.2 µM (active) | –
CC1=CCC2CC1C2(C)C (stereo not given) | – | inactive
C[Si](C)(C)N[Si](C)(C)C | – | inactive
C1CNCCN1 | – | inactive
CCCC(CC)c1ccccc1 (stereo not given) | – | inactive
CCN1CN(CC)CN(CC)C1 | – | inactive
CCCCCCCCCCCC(=O)N(C)CC(=O)O | – | inactive
O=S(=O)(O)c1ccc(N=Nc2c(O)ccc3ccccc23)cc1 | – | inactive
